A selection: hits, their analogues and other compounds. The true share with any hit is near 4%.
EBV LMP1 NFkB: EBV LMP1-driven NF-kappaB luciferase reporter inhibitors, primary screen, cell-based, luminescence, single point; LMP1-induced NF-kappaB luciferase reporter cells; inhibition, % at 12.5 µM; actives 0.69% (n = 350,000); in the data active means inhibition above about 41%; inconclusive means no clear call, values can overlap the other calls;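 further: 0% = neutral control wells and 100% = reference inhibitor control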
Wnt bcat act: Wnt/beta-catenin pathway activators, primary screen, cell-based, plate reader, single point. Wnt/beta-catenin reporter cell assay, activator. activation, % at 9.35 µM. actives 1.2% (n = 300,000); in the data active means activation above about 30%, passing the limit was not always enough; inconclusive means no clear call, values can overlap the other calls;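 further: 0% = neutral control wells and 100% = positive control wells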
esBAF inh: Bmi1 luciferase reporter increase in mESCs, primary screen, esBAF inhibitor project, mouse ES cells, Bmi1 luciferase knock-in, single point. 24 h; 100% = twice the neutral-well signal. reporter increase, % at 12.5 µM. actives 2% (n = 350,000); in the data active means activation above about 40%; inconclusive means no clear call, values can overlap the other calls;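 further: 0% = median of the plate's neutral control wells and 100% = double that signal; a rise in the Bmi1 reporter signal indicates esBAF inhibition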
MITF TRPM1 inh: inhibitors of MITF-dependent TRPM1 promoter reporter, primary screen, cell-based, SK-MEL-5, single point, luciferase; inhibition, % at 12.5 µM; SK-MEL-5 TRPM1 promoter luciferase, 24 h; actives 0.83% (n = 330,000);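 active means mean inhibition across replicates of 60% or more, whatever share of single replicates reaches that level; inconclusive means some that reach 60%, reason not given; inactive means mean inhibition across replicates below 60%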
MITF TRPM1 HTS: activators of MITF-driven TRPM1 promoter reporter, primary screen, cell-based, SK-MEL-5, luciferase, single point; SK-MEL-5 TRPM1-promoter luciferase, 24 h; % of positive control, neutral wells = 0; activation, % at 12.5 µM; actives 0.75% (n = 300,000); AID 588334, 2011;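 active means mean activation of at least 80% with every replicate also reaching 80%; inconclusive means mean reaches 80% but some replicate falls short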;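 further: 0% = neutral control wells and 100% = parthenolide positive control wells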
Statin myotox sup: suppressors of statin myotoxicity in C2C12 myotubes, primary screen, cell-based, single point, plate reader | AID 602340, 2012 | actives 0.78% (n = 330,000) | rescue of ATP level, % at 7.49 µM | C2C12 myotubes + simvastatin, ATP luminescence, 48 h; scaled: DMSO 0, geranylgeraniol control 100;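 active means mean ATP rescue above about 67%, or every replicate alone reaching that limit, limit read from the data, passing the limit was not always enough; inconclusive means no clear call, values can overlap the other calls; inactive means mean under the limit and some replicate under it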;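 further: myotubes were challenged with 10 µM simvastatin during compound exposure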
The depositor's hits bear a star; ? = inconclusive; / = no result given.

SMILES	EBV LMP1 NFkB	Wnt bcat act	esBAF inh	MITF TRPM1 inh	MITF TRPM1 HTS	Statin myotox sup
CC(=O)c1ccc2c(c1)C1C(Cl)C(Sc3ccccc3[N+](=O)[O-])CC1C(c1ccccc1[N+](=O)[O-])N2 (stereo not given)	-17.8	-8.4	1.6	1.6	-3.4	80.8*
CC(=O)c1ccc2c(c1)C1C(Cl)C(Sc3ccccc3[N+](=O)[O-])CC1C(c1ccccc1)N2 (stereo not given)	-0.4	-4.7	/	14.2	-15.0	/
Cc1nc2cc(-c3ccccc3)nn2c(C)c1CCC(=O)N1CCC2(CC1)OCCO2	5.9	/	-46.8	40.9	-39.4	2.6
C/C(=N\NC(=O)c1ccccc1O)c1c(O)n(C2CCCCC2)c(=O)[nH]c1=O	-17.9	1.1	15.6	-8.3	16.5	5.6
c1ccc(Nc2ccc(Nc3ccccc3)cc2)cc1	-25.2	29.9	39.4	-90.4	86.3*	10.7
CC12CC[C@H]3[C@@H](CCC4(O)C[C@H](O)CCC34/C=N/NC(=O)Cc3ccccc3)C1(O)CCC2C1=CC(=O)OC1 (stereo not given in full)	-0.5	-13.4	-3.0	1.9	-1.1	6.2
CCC(=NCc1cccnc1)c1c(O)n(C2CCCCC2)c(=O)[nH]c1=O	6.6	1.1	-2.4	9.1	-8.2	4.4
CCOC(=O)C(=CNc1ccc(C(O)(C(=O)OCC)C(F)(F)F)cc1C)C(=O)OCC (stereo not given)	31.1	/	/	25.8	-25.7	/
Cc1nc2c(=O)n(C)c(=O)nc-2n(C)n1	90.9*	/	/	109.8*	-109.5	/
O=C(COc1ccc(Cl)cc1)N(c1ccccc1Cl)C1CN2CCC1CC2 (stereo not given)	1.0	-2.7	/	4.5	/	/
COC1C(O)C(C)OC(OC2CCC3(C)C(CCC4C3C(O)CC3(C)C(C5=CC(=O)OC5)CCC43O)C2)C1O (stereo not given)	56.6*	-25.9	/	73.3*	/	/
CCC1CCCCN1P(=O)(c1ccc(C)o1)C(C)(C)C (stereo not given)	-7.8	0.3	8.9	-9.7	10.9	-0.3
O=C(C1CCCN(S(=O)(=O)c2cccc3nsnc23)C1)N1CCC2(CC1)OCCO2 (stereo not given)	/	-8.9	/	/	/	/
C[C@]12CC[C@H]3C(CCC4(O)CC(O)CC[C@]34C=O)C1=CC[C@H]2c1ccc(=O)oc1 (stereo not given in full)	1.9	-11.2	0.2	?	-64.0	14.0
CCCNC(=O)N1[C@H]2CC[C@@H]1C(C(=O)OC)=C(c1ccc(S(C)(=O)=O)cc1)C2	1.2	1.8	-5.8	0.5	6.6	-5.2
CC(=NCc1cccnc1)c1c(O)n(C2CCCCC2)c(=O)[nH]c1=O	7.0	-4.3	-4.9	-13.5	16.4	113.2*
C[C@]12CC[C@H](O)C[C@H]1CC[C@@H]1[C@@H]2C[C@@H](O)[C@]2(C)[C@@H](C3=CC(=O)OC3)CC[C@]12O	68.3*	-23.0	4.0	71.2*	-70.6	6.1
C[C@H]1CC[C@@H]2[C@@H](C)[C@H]3[C@H](C[C@H]4[C@@H]5CC=C6C[C@@H](O[C@@H]7O[C@H](CO)[C@H](O)[C@H](O[C@@H]8O[C@H](CO)[C@@H](O)[C@H](O)[C@H]8O)[C@H]7O[C@@H]7O[C@@H](C)[C@H](O)[C@@H](O)[C@H]7O)CC[C@]6(C)[C@H]5CC[C@]34C)N2C1	14.1	-0.9	-0.9	42.7	-41.5	-48.3
CC(=O)OC1CC(OC2C(O)CC(OC3C(O)CC(OC4CCC5(C)C(CCC6C5CC(O)C5(C)C(C7=CC(=O)OC7)CCC65O)C4)OC3C)OC2C)OC(C)C1OC1OC(CO)C(O)C(O)C1O (stereo not given)	83.2*	-22.1	-4.5	70.3*	-69.4	-6.0
CC(Cc1ccccc1)/[N+]([O-])=C\c1ccc(C(F)(F)F)cc1 (stereo not given)	-8.8	27.1	75.9*	-109.0	115.4*	3.1
CNC(=O)Nc1ccc(C(=O)N/N=C\C23CC[C@@H](O)CC2(O)CC[C@@H]2[C@@H]3CCC3(C)C(C4=CC(=O)OC4)CCC23O)cc1 (stereo not given in full)	-1.9	-20.6	-3.4	1.4	0.2	-2.0
C/C(=N\NC(=O)c1ccccc1)c1c(O)n(C2CCCCC2)c(=O)[nH]c1=O	-3.8	0.0	1.3	9.4	-5.2	95.3*
CN1C(=O)C(C2c3ccccc3C(=O)N2Cc2ccccc2)C(=O)N(C)C1=O (stereo not given)	-8.1	/	-3.9	0.1	3.4	108.4*
CC12CCC(O)CC1CCC1C2CCC2(C)C(C3=CC(=O)OC3)C(O)CC12O (stereo not given)	-2.9	-24.9	/	27.8	/	/
CCn1c(C)c(C(=O)Nc2ccc(OC)cc2)c2cc(OC)ccc21	-7.4	15.7	50.9*	-44.7	49.3	-42.5
SMILES	EBV LMP1 NFkB	Wnt bcat act	esBAF inh	MITF TRPM1 inh	MITF TRPM1 HTS	Statin myotox sup
CC(=O)O[C@H]1[C@H]2O[C@]23[C@@H]2CC[C@]4(O)C[C@@H](O)CC[C@]4(C)C2CC[C@]3(C)[C@H]1c1ccc(=O)oc1 (stereo not given in full)	48.9*	/	-7.4	78.6*	-77.2	10.1
Cc1oc(-c2ccccc2)nc1CN1C(=O)CN=C(c2ccccc2)c2ccccc21	-5.1	-3.6	7.4	/	/	37.7
CC12CCC(O)CC1CCC1C2CCC2(C)C(C3=CC(=O)OC3)CCC12O (stereo not given)	45.1*	-4.2	/	68.3*	/	/
Cc1cccc(NC(=S)N2CC3CC(C2)c2cccc(=O)n2C3)c1C (stereo not given)	3.6	-0.5	-8.5	1.0	-1.3	-4.5
C[C@]12CC[C@H](O)C[C@H]1CC[C@@H]1[C@@H]2CC[C@]2(C)[C@@H](C3=CC(=O)OC3)CC[C@]12O	77.9*	-1.1	1.0	72.8*	-71.4	10.6
CCOC(=O)CC(NC(=O)C(Cc1ccc(N(CCCl)CCCl)cc1)NC(C)=O)C(=O)OCC (stereo not given)	55.4*	4.1	/	46.9	-45.8	/
CNc1cc(Cl)c2nonc2c1[N+](=O)[O-]	22.8	5.2	/	96.0*	-96.1	/
CN1C(=O)C(C2c3ccccc3C(=O)N2Cc2ccc([N+](=O)[O-])cc2)C(=O)N(C)C1=O (stereo not given)	8.9	/	-7.5	1.4	/	-1.4
CC1CC(C)(O)CC(C(O)CC2CC(=O)NC(=O)C2)C1=O (stereo not given)	90.0*	-5.7	/	67.4*	/	/
CN1C(=O)C(Cc2ccccc2)C(=O)N(C)C1=O	8.3	-15.6	/	-2.0	-2.2	/
